Results filed as inconclusive are left out. Active and inactive are the calls of the source. Unless noted, calls follow the shape of the dose curve; as a rule, active = well fitted curve in the direction sought with a large enough effect; inconclusive = small, poorly fitted or top-dose-only effect, or another doubt; inactive = no such curve, though single readings can be large; an effect the other way counts as inactive or inconclusive.
How the values were obtained:
[1] = AP1 Signaling Pathway (AID 357; active = well fitted curve in either direction with a large enough effect, not every such curve was filed as active;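 also: ME-180 reporter cells stimulated with EGF at its EC50 level; % is scaled to controls: 0 for no effect and ±100 for the full control effect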); details: ME-180 AP-1-bla reporter, EGF-induced, beta-lactamase ratio, 5 h; at 17.2 µM (top of the series) unless noted
Summary of the method: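 Titration-series screen for positive or negative modulators of EC50 EGF-induced signaling in ME-180 cells carrying an AP-1-driven beta-lactamase reporter. After 5 hours at 37 degrees Celsius, CCF4 460nm/530nm emission ratio gave %Activity; AC50 values derived.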

[2] = NFAT Signaling Pathway (AID 444; active = well fitted curve in either direction with a large enough effect, not every such curve was filed as active;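 also: carbachol stimulus at about its EC50 of 1 µM final; % is scaled to controls: 0 for no effect and ±100 for the full control effect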); details: Jurkat NFAT-bla M1, carbachol, beta-lactamase ratio, 5 h; at 17.2 µM (top of the series) unless noted
Summary of the method: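 Jurkat cells with NFAT-driven β-lactamase reporter and co-expressed M1 receptor, stimulated with carbachol (final 1 uM, ~EC50), compound titration, 5 h at 37 °C. CCF4 loaded 1 h at RT; 460/530 nm ratio gave %activity and AC50.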

[3] = Stat Signaling Pathway (AID 446; active = well fitted curve in either direction with a large enough effect, not every such curve was filed as active;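 also: ME-180 cervical cancer cells given 40 pM IL-6 alongside compound; SIE-controlled beta-lactamase reporter measured as 460/530 nm FRET emission ratio; % is scaled to controls: 0 for no effect and ±100 for the full control effect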)
Summary of the method: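 Compound effects on IL-6-induced STAT reporter activity were measured in ME-180 cells. After overnight culture, cells were co-treated with 40 pM IL-6 for 5 hrs before beta-lactamase substrate loading at room temperature.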

[4] = biological target: Glucocorticoid receptor (Homo sapiens) (UniProt P04150); experiment: GR-GFP Redistribution (AID 450;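 active = compounds whose dose series gives a full or clear partial fitted curve of increased nuclear translocation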; also: potency is read from the fitted curve at half-maximal effect); details: U2OS GR-GFP nuclear translocation, laser cytometry, 2 h
[5] = biological target: Cytochrome P450 1A2 (Homo sapiens) (UniProt P05177); experiment: p450-cyp1a2 (AID 410; calls by dose curve; also: potency is read from the fitted curve at half-maximal effect;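 as to activity change, negative = inhibition: -100% = full effect of reference inhibitor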)
Summary of the method: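 O-Demethylation of luciferin 6' methyl ether by human CYP1A2 is monitored as luciferase luminescence. Substrate sits at Km (100uM); enzyme is 20nM. Values are scaled to 57 uM furafylline as maximal inhibition.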

[6] = biological target: Glucocorticoid receptor (Homo sapiens) (UniProt P04150); experiment: GR-EFC Redistribution (AID 451; calls by dose curve; also: potency is read from the fitted curve at half-maximal effect); details: CHO-K1 GR-EFC translocation, beta-gal luminescence, 2 h
Summary of the method: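 CHO-K1 cells expressing nuclear EA and GR-ED fragments of b-gal; compounds titrated up to 46 uM final, 2 h at 37 C. GR nuclear translocation read as complemented b-gal luminescence after 1 h RT detection.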

[7] = biological target: Mitogen-activated protein kinase 10 (Mus musculus) (UniProt Q61831); experiment: JNK3 AlphaScreen Assay (AID 530; active = well fitted curve in either direction with a large enough effect, not every such curve was filed as active;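 also: kinase came from lysate of stimulated human HepG2 cells; signal reports phosphorylation of biotinylated GST-cJun 1-79 at Ser73 with 10 µM ATP; % is scaled to controls: 0 for no effect and ±100 for the full control effect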)
Summary of the method: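 Activity was read by AlphaScreen after JNK3-containing HepG2 lysate (cytokine pre-activated) phosphorylated biotinylated GST-cJun with 10 uM ATP at room temperature. Phospho-Ser73 cJun antibody with Protein-A acceptor beads provided detection.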

[8] = biological target: 3',5'-cyclic-AMP phosphodiesterase 4B (Homo sapiens) (UniProt Q07343); experiment: qHTS Assay for Inhibitors of PDE-IV (AID 607; active = well fitted activation curve with a large enough effect in the main read-out, with a control signal flat, not every such curve was filed as active; also: % of control where 0% means no effect)
Summary of the method: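 ACTOne HEK293 cells carry a modified cAMP-gated CNG channel and express endogenous PDE4; plated 1000 cells/well, compounds up to 22.9 uM final. Membrane-potential dye fluorescence (ex 535/em 590) was read; parental cells received 10 uM forskolin + 100 uM RO 20-1724.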

[9] = biological target: Guanine nucleotide-binding protein G(i) subunit alpha-1 (Homo sapiens) (UniProt P63096); experiment: qHTS Assay for Inhibitors of RGS12 GoLoco Motif Activity (Green Fluorophore) (AID 879); also: potency is read from the fitted curve at half-maximal effect
Summary of the method: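 A drop in FITC polarization marked displacement of the FITC-tagged RGS12 GoLoco peptide (10 nM) from Gαi1 (50 nM). Compounds were incubated 10 min at room temperature in Tris pH 7.5 buffer containing 150 mM NaCl, 0.1 mM GDP and 0.05% NP40; unlabeled peptide titration served as control.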

[10] = qHTS Assay for Identification of Small Molecule Antagonists for NFkB Signaling Pathway (AID 895; active = well fitted inhibition curve with a large enough effect in the signal ratio, with a control signal flat, not every such curve was filed as active; the % refers to the signal ratio; also: potency is read from the fitted curve at half-maximal effect)
Summary of the method: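 ME-180 NFkB-bla cells (beta-lactamase under NFkB response element), plated overnight, treated with compound then 10 pM TNF alpha (about EC50) for 5 hrs at 37 C. LiveBLAzer FRET read at 460/530 nm emission, 405 nm excitation.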

[11] = biological target: Cytochrome P450 2C19 (Homo sapiens) (UniProt P33261); experiment: qHTS Assay for Inhibitors and Substrates of Cytochrome P450 2C19 (AID 899); also: % is scaled to controls: 0 for no effect and ±100 for the full control effect; nearly all actives have a fitted effect of over 60% in size
Summary of the method: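 Signal comes from luciferase acting on luciferin released by CYP2C19-mediated hydroxylation of Luciferin-H EGE, 10uM (KM). Assay mix: 5nM enzyme, 50mM KPO4; 60 min at 37C with NADPH regeneration. Data normalized against 57uM ketoconazole.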

[12] = qHTS Assay for Identification of Small Molecule Antagonists for Thrombopoietin (TPO) Signaling Pathway (AID 918); details: TPO-dependent cell signaling reporter, antagonist mode; also: potency is read from the fitted curve at half-maximal effect; nearly all actives have a fitted effect of over 60% in size
Summary of the method: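 Inhibitors of TPO signaling are sought by stimulating IL-3-starved murine Ba/F3 cells (human TPO receptor, Glycoprotein IIb-driven luciferase) with TPO at its EC50 of 26 pM alongside compound. After 24 hrs at 37 C, reporter luminescence is measured.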

[13] = biological target: Muscarinic acetylcholine receptor M1 (Rattus norvegicus) (UniProt P08482); experiment: qHTS Assay for Antagonists of Acetylcholine Muscarinic M1 Receptor: Kinetic Measurement of Intracellular Calcium Response (AID 943); also: nearly all actives have a fitted effect of over 75% in size; also: potency is read from the fitted curve at half-maximal effect;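 as to activity change, negative = inhibition: Fluo-4 calcium signal as peak divided by basal fluorescence over 4 min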
Summary of the method: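 Antagonism is measured as inhibition of the carbachol-evoked calcium rise in CHO cells transfected with rat M1. Cells are dye-loaded, exposed to compound for 10 min, then stimulated with 100 nM carbachol (EC80).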

[14] = biological target: Muscarinic acetylcholine receptor M1 (Rattus norvegicus) (UniProt P08482); experiment: qHTS Assay for Antagonists of Acetylcholine Muscarinic M1 Receptor: Measurement of IP-One Response (AID 944); also: nearly all actives have a fitted effect of over 75% in size; also: potency is read from the fitted curve at half-maximal effect
Summary of the method: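 Antagonist mode with rat M1 receptor transfected into CHO cells. Compound is added first for 10 min, carbachol at its EC80 follows for 30 min, and lysis reagents then allow TR-FRET detection of accumulated IP1.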

[15] = biological target: Pyruvate kinase (Leishmania mexicana) (UniProt Q27686); experiment: qHTS Validation Assay for Inhibitors of Leishmania Mexicana Pyruvate Kinase (AID 945);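 also: 0% = DMSO only neutral control wells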
Summary of the method: (§1)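 The enzyme is a highly purified E451W mutant of LmPYK used at 0.2 nM. It converts 0.5 mM PEP and 0.1 mM ADP over 1 h at room temperature; product ATP is quantified by luciferase luminescence relative to DMSO controls.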

[16] = biological target: Pyruvate kinase PKM (Homo sapiens) (UniProt P14618); experiment: qHTS Assay for Activators of Human Muscle Pyruvate Kinase (AID 954; active = well fitted curve in the direction sought with a large enough effect, not every such curve was filed as active;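 also: 0% = uninhibited enzyme and -100% = no enzyme or full thiadiazolimine inhibition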)
Summary of the method: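 A coupled luminescent readout tracked ATP made from ADP by purified PKM2. Final conditions included 0.1 nM enzyme, PEP and ADP at 0.5 and 0.1 mM, pH 7.2 imidazole buffer with BSA, and a one-hour room-temperature reaction.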

[17] = biological target: Alpha-galactosidase (Coffea arabica) (UniProt Q42656); experiment: Counterscreen for Glucocerebrosidase Inhibitors: qHTS Assay for Coffee Bean alpha-Galactosidase at pH 4.5 (AID 957);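 also: plate controls were enzyme alone for no effect and no enzyme for full effect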
Summary of the method: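 Enzyme is added first (2 nM final), then compounds titrated from 0.7 nM to 77 uM, then 80 uM 4-methylumbelliferyl alpha-D-galactopyranoside; after 20 min at room temperature a pH 10 NaOH/glycine stop precedes fluorescence reading at 365/440 nm.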

[18] = biological target: Alpha-galactosidase A (Homo sapiens) (UniProt P06280); experiment: Counterscreen for Glucocerebrosidase Inhibitors: qHTS Assay for Human alpha-Galactosidase at pH 4.5 (AID 992); also: 0% is about no effect
Summary of the method: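 Citrate buffer pH 4.5, Tween-20 0.005%. Enzyme 2 nM, substrate 80 uM, 20 min RT. Stop pH 10. Fluorescence Ex 365/Em 440. AC50 by Hill fit.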

[19] = biological target: alpha-glucosidase (Oryza sativa, rice) (UniProt Q653V4); experiment: Counterscreen for Glucocerebrosidase Inhibitors: qHTS Assay for Rice alpha-Glucosidase at pH 5.0 (AID 997);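 also: 0% = full activity with enzyme and -100% = basal without enzyme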
Summary of the method: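 Endpoint fluorogenic assay at pH 5.0: compounds (0.7 nM to 77 uM) titrated against 4 nM rice enzyme and 400 uM 4-MU-alpha-glucoside for 20 min at room temperature; NaOH/glycine stop, read ex 365/em 440 nm, Hill-fitted AC50.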

[20] = biological target: Alpha-galactosidase (Coffea arabica) (UniProt Q42656); experiment: Counterscreen for Glucocerebrosidase Inhibitors: qHTS Assay for Coffee Bean alpha-Galactosidase at pH 5.9 (AID 998);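 also: plate controls were uninhibited enzyme for no effect and no-enzyme basal signal for full effect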
Summary of the method: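 Enzyme 2 nM + cpd (0.7 nM–77 uM titration) + 4-MU-alpha-Gal 80 uM, pH 5.9 citrate/Tween-20, RT 20 min, NaOH/glycine stop pH 10, fluor 365/440. Normalized to no-enzyme and full-activity controls; Hill-fit AC50.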

[21] = biological target: Cytochrome P450 2C9 (Homo sapiens) (UniProt P11712); experiment: qHTS Assay for Inhibitors and Substrates of Cytochrome P450 2C9 (AID 883); also: % is scaled to controls: 0 for no effect and ±100 for the full control effect; nearly all actives have a fitted effect of over 60% in size
Summary of the method: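 Signal: luciferase luminescence reporting luciferin produced by CYP2C9. Conditions: 10nM enzyme, Luciferin-H 100uM at KM, 25mM KPO4, 37C, 60 min NADPH-driven reaction. Reference: 57uM sulphaphenazole as 100% inhibition.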

[22] = biological target: Cytochrome P450 2D6 (Homo sapiens) (UniProt P10635); experiment: qHTS Assay for Inhibitors and Substrates of Cytochrome P450 2D6 (AID 891);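 also: luciferin methyl ether substrate demethylated by CYP2D6 with NADPH regeneration; % is scaled to controls: 0 for no effect and ±100 for the full control effect; nearly all actives have a fitted effect of over 60% in size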
Summary of the method: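 Luminescent read-out of luciferin formed by 5 nM human CYP2D6 demethylating 30 uM Luciferin-ME EGE (Km level) over 60 min at room temperature after NADPH regeneration addition. Data normalized to full inhibition by 1.43 uM quinidine.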

[23] = biological target: Cytochrome P450 3A4 (Homo sapiens) (UniProt P08684); experiment: qHTS Assay for Activators of Cytochrome P450 3A4 (AID 885); also: nearly all actives have a fitted effect of over 65% in size
Summary of the method: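 CYP3A4 activity: Luciferin-PPXE O-dealkylation, 25uM substrate, 200mM KPO4, RT throughout. Read-out is luciferase luminescence; higher values reflect activation.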

[24] = biological target: Pyruvate kinase PKM (Homo sapiens) (UniProt P14618); experiment: qHTS Assay for Inhibitors of Human Muscle Pyruvate Kinase (AID 958)
Summary of the method: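 Human PKM2 activity is measured as ATP generation, detected by luciferase-coupled luminescence. The enzyme (0.1 nM) acts on 0.5 mM PEP and 0.1 mM ADP for 1 h at ambient temperature; data are normalized to uninhibited and full-inhibition wells.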

[25] = biological target: Pyruvate kinase (Leishmania mexicana) (UniProt Q27686); experiment: qHTS Validation Assay for Activators of Leishmania Mexicana Pyruvate Kinase (AID 959)
Summary of the method: as §1

Chain of Pyruvate kinase PKM (Homo sapiens) (P14618 whole entry, looked up): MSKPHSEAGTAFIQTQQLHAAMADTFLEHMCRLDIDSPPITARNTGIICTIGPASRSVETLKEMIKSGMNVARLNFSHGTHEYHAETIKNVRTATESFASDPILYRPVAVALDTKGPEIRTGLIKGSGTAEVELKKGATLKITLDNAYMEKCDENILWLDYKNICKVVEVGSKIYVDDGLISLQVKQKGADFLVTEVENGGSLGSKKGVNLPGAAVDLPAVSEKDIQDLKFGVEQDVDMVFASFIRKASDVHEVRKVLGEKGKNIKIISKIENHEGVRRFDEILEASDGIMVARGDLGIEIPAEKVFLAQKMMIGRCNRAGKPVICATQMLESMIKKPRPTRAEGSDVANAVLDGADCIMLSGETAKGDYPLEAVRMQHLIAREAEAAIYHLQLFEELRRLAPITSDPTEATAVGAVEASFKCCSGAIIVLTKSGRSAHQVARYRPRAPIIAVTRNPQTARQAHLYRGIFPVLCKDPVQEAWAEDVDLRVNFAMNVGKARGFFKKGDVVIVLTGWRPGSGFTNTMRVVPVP
Chain of 3',5'-cyclic-AMP phosphodiesterase 4B (Homo sapiens) (Q07343 whole entry, looked up): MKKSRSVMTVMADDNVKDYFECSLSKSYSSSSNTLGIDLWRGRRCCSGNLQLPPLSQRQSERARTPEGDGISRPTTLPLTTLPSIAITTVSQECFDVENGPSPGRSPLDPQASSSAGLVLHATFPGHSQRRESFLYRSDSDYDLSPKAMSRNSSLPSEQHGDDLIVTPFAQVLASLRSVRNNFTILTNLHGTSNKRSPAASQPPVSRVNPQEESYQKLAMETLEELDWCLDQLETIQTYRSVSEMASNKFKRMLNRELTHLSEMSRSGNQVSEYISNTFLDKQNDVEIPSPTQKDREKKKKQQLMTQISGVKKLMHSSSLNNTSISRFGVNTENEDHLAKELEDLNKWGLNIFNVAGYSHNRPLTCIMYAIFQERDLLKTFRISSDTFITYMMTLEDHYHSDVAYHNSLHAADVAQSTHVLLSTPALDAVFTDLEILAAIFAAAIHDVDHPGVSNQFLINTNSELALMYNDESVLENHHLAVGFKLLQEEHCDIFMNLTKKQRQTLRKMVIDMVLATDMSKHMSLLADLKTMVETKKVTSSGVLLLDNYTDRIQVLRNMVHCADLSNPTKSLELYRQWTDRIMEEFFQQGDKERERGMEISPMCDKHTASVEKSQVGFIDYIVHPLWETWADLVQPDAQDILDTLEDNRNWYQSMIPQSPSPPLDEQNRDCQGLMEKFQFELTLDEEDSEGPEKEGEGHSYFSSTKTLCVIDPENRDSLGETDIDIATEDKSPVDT
Chain of Muscarinic acetylcholine receptor M1 (Rattus norvegicus) (P08482 whole entry, looked up): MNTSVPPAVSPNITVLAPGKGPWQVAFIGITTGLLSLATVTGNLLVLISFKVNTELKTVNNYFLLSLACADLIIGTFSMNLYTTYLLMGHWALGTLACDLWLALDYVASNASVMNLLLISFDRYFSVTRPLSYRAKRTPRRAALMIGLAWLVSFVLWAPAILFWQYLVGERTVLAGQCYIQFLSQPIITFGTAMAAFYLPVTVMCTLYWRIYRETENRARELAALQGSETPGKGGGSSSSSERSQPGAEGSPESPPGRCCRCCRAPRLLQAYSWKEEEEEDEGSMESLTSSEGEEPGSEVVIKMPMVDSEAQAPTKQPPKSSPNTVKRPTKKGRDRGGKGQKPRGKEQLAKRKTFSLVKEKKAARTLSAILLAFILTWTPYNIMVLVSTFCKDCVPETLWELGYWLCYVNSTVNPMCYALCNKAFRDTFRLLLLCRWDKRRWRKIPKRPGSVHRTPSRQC
Chain of Alpha-galactosidase (Coffea arabica) (Q42656 whole entry, looked up): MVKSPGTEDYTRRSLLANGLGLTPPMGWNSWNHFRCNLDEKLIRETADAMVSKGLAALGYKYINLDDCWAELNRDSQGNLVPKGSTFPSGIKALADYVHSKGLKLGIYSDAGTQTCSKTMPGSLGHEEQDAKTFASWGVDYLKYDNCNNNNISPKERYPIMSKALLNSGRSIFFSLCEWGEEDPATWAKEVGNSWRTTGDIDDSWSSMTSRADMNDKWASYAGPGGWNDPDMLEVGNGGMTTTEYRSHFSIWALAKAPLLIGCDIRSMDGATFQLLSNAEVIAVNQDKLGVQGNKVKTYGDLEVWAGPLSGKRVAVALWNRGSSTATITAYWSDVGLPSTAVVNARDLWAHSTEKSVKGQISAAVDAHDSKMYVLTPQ
Chain of Cytochrome P450 1A2 (Homo sapiens) (P05177 whole entry, looked up): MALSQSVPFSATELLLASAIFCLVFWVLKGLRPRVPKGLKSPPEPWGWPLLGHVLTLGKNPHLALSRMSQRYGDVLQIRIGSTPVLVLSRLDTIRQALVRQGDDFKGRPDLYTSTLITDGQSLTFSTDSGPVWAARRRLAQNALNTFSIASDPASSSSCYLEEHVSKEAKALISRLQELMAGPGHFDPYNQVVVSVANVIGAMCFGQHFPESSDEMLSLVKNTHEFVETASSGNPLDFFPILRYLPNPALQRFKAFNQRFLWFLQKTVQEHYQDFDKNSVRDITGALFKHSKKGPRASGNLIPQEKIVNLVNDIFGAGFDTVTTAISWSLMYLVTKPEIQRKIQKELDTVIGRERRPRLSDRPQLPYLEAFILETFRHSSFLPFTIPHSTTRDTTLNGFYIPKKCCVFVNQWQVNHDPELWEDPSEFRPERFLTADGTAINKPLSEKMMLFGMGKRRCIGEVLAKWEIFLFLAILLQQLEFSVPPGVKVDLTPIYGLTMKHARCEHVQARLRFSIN
Chain of Pyruvate kinase (Leishmania mexicana) (Q27686 2-499 E452W): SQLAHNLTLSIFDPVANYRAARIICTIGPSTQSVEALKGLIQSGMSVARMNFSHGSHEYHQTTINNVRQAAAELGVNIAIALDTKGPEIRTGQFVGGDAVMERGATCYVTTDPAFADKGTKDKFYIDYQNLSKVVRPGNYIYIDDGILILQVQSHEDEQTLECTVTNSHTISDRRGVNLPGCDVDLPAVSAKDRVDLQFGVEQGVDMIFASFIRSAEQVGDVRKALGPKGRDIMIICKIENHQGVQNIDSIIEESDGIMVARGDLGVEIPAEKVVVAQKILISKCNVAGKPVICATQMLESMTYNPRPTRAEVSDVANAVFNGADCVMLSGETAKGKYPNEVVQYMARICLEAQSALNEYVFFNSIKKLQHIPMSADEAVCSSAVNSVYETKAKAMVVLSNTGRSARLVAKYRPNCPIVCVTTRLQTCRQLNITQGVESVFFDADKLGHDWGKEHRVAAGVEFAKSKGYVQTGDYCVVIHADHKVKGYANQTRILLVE
Chain of Glucocorticoid receptor (Homo sapiens) (P04150 whole entry, looked up, the tested form may be a part): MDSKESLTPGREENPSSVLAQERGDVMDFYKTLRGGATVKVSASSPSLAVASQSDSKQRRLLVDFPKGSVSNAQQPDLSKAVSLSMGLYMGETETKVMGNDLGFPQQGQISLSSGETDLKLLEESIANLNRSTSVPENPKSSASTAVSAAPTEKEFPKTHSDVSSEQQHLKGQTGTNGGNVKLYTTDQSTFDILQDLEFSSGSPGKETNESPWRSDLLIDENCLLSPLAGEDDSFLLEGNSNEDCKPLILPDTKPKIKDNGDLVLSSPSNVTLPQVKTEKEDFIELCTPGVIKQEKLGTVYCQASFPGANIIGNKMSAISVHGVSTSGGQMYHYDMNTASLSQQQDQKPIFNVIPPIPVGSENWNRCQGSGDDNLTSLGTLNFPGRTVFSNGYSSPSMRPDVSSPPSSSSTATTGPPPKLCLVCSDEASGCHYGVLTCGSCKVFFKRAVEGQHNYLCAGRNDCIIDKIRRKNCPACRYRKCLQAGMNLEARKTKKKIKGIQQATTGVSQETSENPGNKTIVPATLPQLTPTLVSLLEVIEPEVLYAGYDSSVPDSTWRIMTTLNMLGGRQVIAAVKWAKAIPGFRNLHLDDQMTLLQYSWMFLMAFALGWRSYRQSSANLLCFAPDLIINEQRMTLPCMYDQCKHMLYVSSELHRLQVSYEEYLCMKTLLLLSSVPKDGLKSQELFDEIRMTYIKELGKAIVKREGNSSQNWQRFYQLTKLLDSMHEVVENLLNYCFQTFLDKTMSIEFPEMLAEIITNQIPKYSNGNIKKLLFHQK
Chain of Alpha-galactosidase A (Homo sapiens) (P06280 whole entry, looked up): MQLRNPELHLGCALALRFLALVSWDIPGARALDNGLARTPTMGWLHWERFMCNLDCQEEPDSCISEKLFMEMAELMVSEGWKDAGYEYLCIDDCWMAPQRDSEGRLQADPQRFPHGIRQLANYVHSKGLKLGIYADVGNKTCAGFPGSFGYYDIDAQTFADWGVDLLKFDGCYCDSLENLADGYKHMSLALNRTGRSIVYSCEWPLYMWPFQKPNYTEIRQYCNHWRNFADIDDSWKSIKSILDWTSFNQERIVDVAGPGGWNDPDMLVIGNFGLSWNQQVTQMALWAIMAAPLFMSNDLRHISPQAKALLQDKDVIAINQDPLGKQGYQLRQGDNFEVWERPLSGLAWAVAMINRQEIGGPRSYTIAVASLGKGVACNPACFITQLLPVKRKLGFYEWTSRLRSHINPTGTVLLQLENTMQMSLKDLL
Chain of Cytochrome P450 3A4 (Homo sapiens) (P08684 whole entry, looked up): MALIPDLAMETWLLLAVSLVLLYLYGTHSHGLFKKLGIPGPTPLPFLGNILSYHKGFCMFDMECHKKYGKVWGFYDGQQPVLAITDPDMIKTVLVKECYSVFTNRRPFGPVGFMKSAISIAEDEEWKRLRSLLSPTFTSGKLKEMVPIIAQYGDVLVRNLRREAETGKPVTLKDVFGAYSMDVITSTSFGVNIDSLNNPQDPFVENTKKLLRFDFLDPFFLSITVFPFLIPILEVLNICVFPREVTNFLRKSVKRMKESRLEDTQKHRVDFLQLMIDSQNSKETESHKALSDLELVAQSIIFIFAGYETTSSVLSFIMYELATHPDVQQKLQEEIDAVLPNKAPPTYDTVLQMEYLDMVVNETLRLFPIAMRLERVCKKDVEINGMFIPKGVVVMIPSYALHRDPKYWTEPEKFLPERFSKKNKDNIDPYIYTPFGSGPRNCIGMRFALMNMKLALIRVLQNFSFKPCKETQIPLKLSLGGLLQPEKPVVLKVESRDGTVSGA

COC(=O)C(O)(c1c[nH]c2ccccc12)C(F)(F)F (centres undefined)
inactive: activity change, negative = inhibition [1] -14.1% | activity change, negative = inhibition [2] -8.45% | outcome [3] | Potency [4] > 20.6 µM

CCOCCN1CCC(OC(C)=O)C(C)C1 (centres undefined)
inactive: activity change, negative = inhibition [1] -2.51% | activity change, negative = inhibition [2] -5.87% | outcome [3] | Potency [4] > 20.6 µM

C[C@H]1CCCC(=O)CCCCCc2cc(O)cc(O)c2C(=O)O1
inactive: activity change, negative = inhibition [1] -29.6% | activity change, negative = inhibition [2] 22.4% | outcome [3] | Potency [4] > 20.6 µM

COc1cc2[nH]c(=O)n(-c3cccc(Cl)c3)c(=O)c2cc1OC
inactive: activity change, negative = inhibition [1] 9.62% | activity change, negative = inhibition [2] 13.7% | outcome [3] | Potency [4] > 20.6 µM

C[C@]1(C(=O)O)[C@@H]2CC[C@@H](O2)[C@@]1(C)C(=O)O
active: activity change, negative = inhibition [1] -103% [at 38 µM] | Potency [10] 6.31 µM | Potency [12] 5.01 µM
inactive: Potency [5] | Potency [4] > 46 µM | Potency [6] > 46 µM | outcome [7] | outcome [8] | Potency [9] | Potency [11] | Potency [13] | Potency [14] | Potency [15] | outcome [16] | outcome [17] | outcome [18] | outcome [19] | outcome [20]

C[C@@]12CC[C@H]3[C@@H](CCC4=CC(=O)CC[C@]43C)[C@H]1CCC2=O
inactive: activity change, negative = inhibition [1] 2.25% [at 38 µM] | Potency [5] | activity change, negative = inhibition [2] 9.12% [at 38 µM] | outcome [3] | outcome [7] | outcome [8] | Potency [21] | Potency [22] | Potency [11]

O=c1[nH]c2ccccc2c(=O)n1-c1cccc(Cl)c1
inactive: activity change, negative = inhibition [1] 24.2% | activity change, negative = inhibition [2] -3.58% | outcome [3] | Potency [4] > 20.6 µM

NC(N)=Nc1ccc2[nH]c3c(c2c1)C[C@]1(O)[C@@H]2Cc4ccc(O)c5c4[C@]1(CCN2CC1CC1)[C@H]3O5
active: Potency [9] 25.1 µM | Potency [12] 12.6 µM | Potency [13] 3.55 µM | Potency [14] 7.94 µM | Potency [24] 10 µM
inactive: activity change, negative = inhibition [1] -18.3% [at 38 µM] | Potency [5] | outcome [3] | Potency [4] > 46 µM | Potency [6] > 46 µM | outcome [7] | outcome [8] | Potency [23] | outcome [16] | outcome [17] | outcome [25] | outcome [18] | outcome [19] | outcome [20]

C=CCN1CCc2cccc3c2[C@@H]1Cc1ccc(O)c(O)c1-3
active: Potency [5] 3.16 µM | Potency [12] 10 µM
inactive: activity change, negative = inhibition [1] -21.9% [at 38 µM] | outcome [3] | Potency [4] > 46 µM | outcome [8] | Potency [23] | Potency [13] | Potency [15] | Potency [24] | outcome [18] | outcome [19] | outcome [20]

Source: PubChem BioAssay (NCATS)
